Common to all, as to details: mRNA level, 48 h; actives raise or lower the signal
Read-out in experiment [1]: matrix metalloproteinase-10 (MMP10), MMP10 (gene 4319)
Description: LTEA_HepaRG_MMP10: Life Technologies and Expression Analysis (LTEA) Assay for matrix metalloproteinase-10 (MMP10) using HepaRG (AID 2283517). Put shortly:
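In differentiated HepaRG cultures kept in 0.5% DMSO, test chemicals act for 48 h over an eight-point range with a top dose of 100 uM. Expression is then quantified by TaqMan RT-PCR against ACTB, GAPDH and POLR2A.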

Read-out in another experiment: MYC, MYC (gene 4609)
Nature of the experiment: LTEA_HepaRG_MYC: Life Technologies and Expression Analysis (LTEA) Assay for MYC using HepaRG (AID 2283518). Put shortly:
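qRT-PCR read-out of MYC transcript (Fluidigm TaqMan, housekeeping-normalized) after 48 h chemical exposure of HepaRG cells; eight concentrations, top 100 uM, half-log steps. Bidirectional curve fitting against 0.5% DMSO vehicle baseline.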

Read-out in experiment [2]: matrix metalloproteinase-3 (MMP3), MMP3 (gene 4314)
Nature of the experiment: LTEA_HepaRG_MMP3: Life Technologies and Expression Analysis (LTEA) Assay for matrix metalloproteinase-3 (MMP3) using HepaRG (AID 2283519). Put shortly: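 Human liver HepaRG cultures received chemicals (top concentration 100 uM, 0.5% DMSO) for 48 h in duplicate. MMP3 mRNA induction or loss was then assessed via TaqMan qRT-PCR with housekeeping-gene normalisation.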

Read-out in experiment [3]: Paternally Expressed 10 (PEG10), PEG10 (gene 23089)
Nature of the experiment: LTEA_HepaRG_PEG10: Life Technologies and Expression Analysis (LTEA) Assay for Paternally Expressed 10 (PEG10) using HepaRG (AID 2283520).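 On AC50: differentiated HepaRG human liver cells in serum-free induction medium with 0.5% DMSO; PEG10 transcript by qRT-PCR normalised to ACTB GAPDH and POLR2A.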 Put shortly:
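qRT-PCR read-out: PEG10 mRNA normalised to three housekeeping genes, fitted bidirectionally against 0.5% DMSO vehicle. HepaRG cells received test chemicals for 48 h in serum-free induction medium, 8 points, top 100 uM, half-log steps.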

Read-out in experiment [4]: Protein phosphatase 2A (PPP2R4), PTPA (gene 5524)
Description: LTEA_HepaRG_PPP2R4: Life Technologies and Expression Analysis (LTEA) Assay for Protein phosphatase 2A (PPP2R4) using HepaRG (AID 2283522). An outline of the steps:
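HepaRG, 48 h exposure, 8-pt half-log series from 100 uM, 0.5% DMSO vehicle, duplicates. Readout: PPP2R4 mRNA, Fluidigm qRT-PCR, housekeeping-normalized. Bidirectional curve fit vs DMSO baseline.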

Read-out in experiment [5]: Phosphatase and tensin (PTEN), PTEN (gene 5728)
Nature of the experiment: LTEA_HepaRG_PTEN: Life Technologies and Expression Analysis (LTEA) Assay for Phosphatase and tensin (PTEN) using HepaRG (AID 2283523). An outline of the steps:
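Expression of PTEN is quantified in the human liver line HepaRG following two days of dosing (top concentration 100 uM, half-log dilutions, 0.5% DMSO). Values derive from bidirectional curve fitting relative to DMSO controls.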

Read-out in experiment [6]: Pyruvate Dehydrogenase Kinase 4 (PDK4), PDK4 (gene 5166)
Nature of the experiment: LTEA_HepaRG_PDK4: Life Technologies and Expression Analysis (LTEA) Assay for Pyruvate Dehydrogenase Kinase 4 (PDK4) using HepaRG (AID 2283525). Put shortly: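 Eight-point, half-log concentration series (max 100 uM, 0.5% DMSO) applied to differentiated HepaRG cells for 48 h in duplicate. Endpoint: PDK4 mRNA induction or repression by qRT-PCR against DMSO baseline.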

Read-out in experiment [7]: NAD(P)H dehydrogenase [quinone] 1 (NQO1), NQO1 (gene 1728)
Nature of the experiment: LTEA_HepaRG_NQO1: Life Technologies and Expression Analysis (LTEA) Assay for NAD(P)H dehydrogenase [quinone] 1 (NQO1) using HepaRG (AID 2283526). An outline of the steps: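 qRT-PCR read-out (Fluidigm TaqMan), normalized to three housekeeping genes, after 48 h chemical exposure of HepaRG cells. Concentrations: eight points, top 100 uM, half-log steps, 0.5% DMSO vehicle. Gain or loss of signal fitted relative to DMSO.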

Read-out in experiment [8]: Nuclear factor erythroid 2-related factor 2 (Homo sapiens) (UniProt Q16236)
Nature of the experiment: LTEA_HepaRG_NFE2L2: Life Technologies and Expression Analysis (LTEA) Assay for Nuclear factor erythroid 2-related factor 2 (NFE2L2) Transcription Factor using HepaRG (AID 2283527). An outline of the steps: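 Human liver HepaRG line treated in duplicate for 48 h with an eight-point series topping at 100 uM. Gene expression of NFE2L2 by qRT-PCR, bidirectionally fitted against the vehicle control.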

Read-out in experiment [9]: Signal transducer and activator of transcription 3 (Homo sapiens) (UniProt P40763)
Description: LTEA_HepaRG_STAT3: Life Technologies and Expression Analysis (LTEA) Assay for Signal transducer and activator of transcription (STAT3) using HepaRG (AID 2283529). Put shortly: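 In this transcriptional endpoint, HepaRG cultures receive test chemicals at up to 100 uM for 48 h, tested in duplicate. STAT3 mRNA is normalized to ACTB, GAPDH and POLR2A.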

Read-out in experiment [10]: solute carrier (SLCO1B1), SLCO1B1 (gene 10599)
Description: LTEA_HepaRG_SLCO1B1: Life Technologies and Expression Analysis (LTEA) Assay for solute carrier (SLCO1B1) using HepaRG (AID 2283530). An outline of the steps: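 SLCO1B1 transcript read by qRT-PCR (Fluidigm arrays), normalized to three housekeeping genes, after 48 h chemical exposure of HepaRG cells; bidirectional concentration-response fitting versus 0.5% DMSO baseline. Eight-point half-log series, maximum 100 uM.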

Read-out in experiment [11]: sulfotransferase 2A1 (SULT2A1), SULT2A1 (gene 6822)
Description: LTEA_HepaRG_SULT2A1: Life Technologies and Expression Analysis (LTEA) Assay for sulfotransferase 2A1 (SULT2A1) using HepaRG (AID 2283531). Put shortly: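 HepaRG, 48 h chemical exposure, 8-pt half-log curve from 100 uM in 0.5% DMSO, duplicates. Readout: TaqMan qRT-PCR of SULT2A1 mRNA, housekeeping-normalized. Bidirectional fit vs DMSO baseline.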

Read-out in experiment [12]: Transforming Growth Factor (TGFA), TGFA (gene 7039)
Nature of the experiment: LTEA_HepaRG_TGFA: Life Technologies and Expression Analysis (LTEA) Assay for Transforming Growth Factor (TGFA) using HepaRG (AID 2283532). Put shortly:
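Gene expression of TGFA was quantified by qRT-PCR after human HepaRG cells were treated for 48 h with test chemicals (eight concentrations, highest 100 uM, 0.5% DMSO). Activity in either direction was fitted relative to DMSO.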

Read-out in experiment [13]: Transforming Growth Factor (TGFB1), TGFB1 (gene 7040)
Nature of the experiment: LTEA_HepaRG_TGFB1: Life Technologies and Expression Analysis (LTEA) Assay for Transforming Growth Factor (TGFB1) Transporter using HepaRG (AID 2283533). Put shortly:
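qRT-PCR readout of TGFB1 transcript in HepaRG lysates, normalized to three housekeeping genes; gain or loss of signal fitted relative to 0.5% DMSO vehicle. Exposure: 48 h, 8-point curve from 100 uM, duplicate wells.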

Read-out in the next experiment: TIMP1, TIMP1 (gene 7076)
Description: LTEA_HepaRG_TIMP1: Life Technologies and Expression Analysis (LTEA) Assay for TIMP1 using HepaRG (AID 2283534).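 Further: TaqMan qRT-PCR signal normalized to ACTB GAPDH and POLR2A housekeeping genes.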 An outline of the steps: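 HepaRG, 48 h exposure, 8-pt half-log series from 100 uM in 0.5% DMSO, duplicates; TIMP1 transcript by Fluidigm qRT-PCR, housekeeping-normalized; bidirectional curve fit vs DMSO baseline.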

Read-out in experiment [14]: Tumor necrosis factor receptor 1 (TNFRSF1A), TNFRSF1A (gene 7132)
Nature of the experiment: LTEA_HepaRG_TNFRSF1A: Life Technologies and Expression Analysis (LTEA) Assay for Tumor necrosis factor receptor 1 (TNFRSF1A) using HepaRG (AID 2283535). Put shortly: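 HepaRG, 48 h plating then 48 h chemical exposure, serum-free induction media; 8-pt CRC from 100 uM, half-log, 0.5% DMSO vehicle, duplicates. Readout: TaqMan qRT-PCR (Fluidigm), housekeeping-gene normalized; bidirectional fit vs DMSO.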

Read-out in experiment [15]: succinate dehydrogenase complex iron sulfur subunit B (SDHB), SDHB (gene 6390)
Description: LTEA_HepaRG_SDHB: Life Technologies and Expression Analysis (LTEA) Assay for succinate dehydrogenase complex iron sulfur subunit B (SDHB) using HepaRG (AID 2283528). Put shortly:
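SDHB transcript level read by TaqMan qRT-PCR, housekeeping-normalised (ACTB, GAPDH, POLR2A), after 48 h chemical treatment of plated HepaRG cells; eight concentrations top 100 uM, half-log steps, 0.5% DMSO, duplicates; fitted both directions against DMSO.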

Read-out in experiment [16]: solute carrier (SLC22A1), SLC22A1 (gene 6580)
Nature of the experiment: LTEA_HepaRG_SLC22A1: Life Technologies and Expression Analysis (LTEA) Assay for solute carrier (SLC22A1) using HepaRG (AID 2283524). Put shortly: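 Transcript induction or suppression of SLC22A1 in human HepaRG cultures is scored after 48 h chemical treatment, with DMSO (0.5%) as baseline for bidirectional fitting. Concentrations span eight half-log points topping at 100 uM.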

Among the data in PubChem BioAssay (EPA / NIEHS) are outcome and AC50 values, retold here.

The source made the active and inactive calls. How the source made its calls: active means hit-call score of the fitted dose curve at least 0.9, where 1 is the maximum; inactive means score below 0.9.

Chain of Signal transducer and activator of transcription 3 (Homo sapiens) (P40763 whole entry, looked up): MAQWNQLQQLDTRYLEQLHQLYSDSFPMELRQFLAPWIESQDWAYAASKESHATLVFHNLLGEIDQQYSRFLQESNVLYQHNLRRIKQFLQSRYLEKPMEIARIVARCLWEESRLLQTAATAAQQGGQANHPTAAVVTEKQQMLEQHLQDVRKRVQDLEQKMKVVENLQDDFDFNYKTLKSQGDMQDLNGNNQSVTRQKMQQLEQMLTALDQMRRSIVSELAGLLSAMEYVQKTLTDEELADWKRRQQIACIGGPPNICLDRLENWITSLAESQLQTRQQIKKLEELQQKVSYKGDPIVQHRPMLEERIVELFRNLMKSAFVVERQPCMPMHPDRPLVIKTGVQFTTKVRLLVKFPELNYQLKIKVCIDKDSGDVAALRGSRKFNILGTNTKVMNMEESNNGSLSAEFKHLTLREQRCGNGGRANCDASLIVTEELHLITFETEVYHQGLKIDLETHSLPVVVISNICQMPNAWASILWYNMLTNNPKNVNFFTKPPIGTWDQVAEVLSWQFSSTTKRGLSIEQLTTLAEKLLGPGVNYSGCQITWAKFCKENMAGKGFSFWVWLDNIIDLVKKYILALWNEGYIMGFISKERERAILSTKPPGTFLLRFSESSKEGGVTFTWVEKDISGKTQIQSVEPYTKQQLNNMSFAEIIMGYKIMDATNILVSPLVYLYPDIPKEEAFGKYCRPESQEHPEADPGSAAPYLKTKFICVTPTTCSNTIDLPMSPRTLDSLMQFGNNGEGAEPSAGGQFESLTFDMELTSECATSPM
Chain of Nuclear factor erythroid 2-related factor 2 (Homo sapiens) (Q16236 whole entry, looked up): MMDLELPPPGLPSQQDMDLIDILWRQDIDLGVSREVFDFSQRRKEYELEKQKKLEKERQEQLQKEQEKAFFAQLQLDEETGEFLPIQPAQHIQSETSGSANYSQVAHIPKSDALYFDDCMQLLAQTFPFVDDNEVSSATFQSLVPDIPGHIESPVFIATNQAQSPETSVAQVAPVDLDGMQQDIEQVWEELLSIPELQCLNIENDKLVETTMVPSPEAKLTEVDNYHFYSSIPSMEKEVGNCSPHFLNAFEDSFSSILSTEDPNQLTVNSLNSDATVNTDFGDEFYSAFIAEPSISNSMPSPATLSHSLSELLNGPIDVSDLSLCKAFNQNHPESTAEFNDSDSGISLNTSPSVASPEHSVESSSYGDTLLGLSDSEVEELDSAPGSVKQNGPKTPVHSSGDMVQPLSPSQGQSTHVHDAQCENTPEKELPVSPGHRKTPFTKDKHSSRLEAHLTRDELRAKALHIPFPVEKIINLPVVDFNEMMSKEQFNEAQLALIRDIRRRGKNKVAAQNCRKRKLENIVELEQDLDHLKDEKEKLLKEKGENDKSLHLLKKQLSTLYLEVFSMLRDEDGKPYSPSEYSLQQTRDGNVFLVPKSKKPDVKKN

For the compound `COCc1cnc(C2=NC(C)(C(C)C)C(=O)N2)c(C(=O)O)c1` (configuration not stated), the outcome in [1] is “inactive”; with MYC, MYC (gene 4609) it was “inactive”; in experiment [2] it was “inactive”; in experiment [3], “inactive”; in experiment [4] it was “inactive”; in experiment [5] it was “inactive”. For the same compound, the result in experiment [6], in experiment [7], in [8], in experiment [9], in experiment [10] and in [11] was inactive. The outcome in [12] was “inactive”; in [13], “inactive”; with TIMP1, TIMP1 (gene 7076), “inactive”; in experiment [14] it was “inactive”.
In the case of `CCN(CC)c1nc(C)cc(OP(=S)(OC)OC)n1`, the outcome in experiment [1] is “inactive”; with MYC, MYC (gene 4609) it was “inactive”; in [2], “inactive”; in experiment [3] it was “inactive”; in experiment [4], “inactive”; in experiment [5], “inactive”. Besides, the result in experiment [6], in [7], in [8], in experiment [15], in experiment [9] and in experiment [10] was inactive. The outcome in [11] was “inactive”; in experiment [12] it was “inactive”; in experiment [13], “inactive”; with TIMP1, TIMP1 (gene 7076) it was “inactive”; in experiment [14], “inactive”.
Regarding `CC(C)Nc1nc(Cl)nc(NC(C)C)n1`, the outcome in experiment [1] was “inactive”; in the experiment with MYC, MYC (gene 4609) it was “inactive”; in experiment [2], “inactive”; in experiment [4], “inactive”; in experiment [5] it was “inactive”; in experiment [16], “inactive”. In addition, the compound was classed as inactive in [6], in experiment [7], in experiment [8], in [15], in experiment [9] and in [11]. Besides, the outcome in experiment [12] was “inactive”; in [13] it was “inactive”; with TIMP1, TIMP1 (gene 7076), “inactive”; in [14], “inactive”. In addition, the AC50 in experiment [3] is 27.2 µM (active).
For the compound `Clc1cccc(C(Cl)(Cl)Cl)n1`, the outcome in [1] is “inactive”; in the experiment with MYC, MYC (gene 4609), “inactive”; in experiment [2], “inactive”; in experiment [3], “inactive”; in experiment [4], “inactive”; in experiment [5] it was “inactive”. For the same compound, the result in experiment [16], in [6], in experiment [7], in experiment [8], in [9] and in experiment [10] was inactive. The outcome in [11] is “inactive”; in [12], “inactive”; in experiment [13], “inactive”; with TIMP1, TIMP1 (gene 7076), “inactive”; in [14], “inactive”.

As usually defined, the AC50 is the midpoint of the concentration-response curve, whichever way the signal moves.
